Our source for the growth values is PubChem BioAssay (NCI).

Test systems include NCI-H23 lung; NCI-H226 lung; NCI-H322M lung; NCI-H460 lung; HOP-92 NSCLC; NCI-H522 lung; A549/ATCC NSCLC; 786-0 renal; COLO 205 colon; HOP-62 NSCLC.
Holding throughout (assay): NCI-60 one-dose screen, 48 h (100 = growth as untreated, 0 = no growth, -100 = all killed)
Common to all, as to settings: 10 µM unless noted

The panel holds about 83,000 compounds, 20% with a hit somewhere; the sample as a whole holds those more often.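 Compound tested at a single concentration for 48 hours in 96-well plates; a percent growth value below 10 was scored as active.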 Values without a mark were called inactive. Activity calls are given as the source filed them.

Turning to `COc1ccc(C2=Nc3c(N)nc(N)nc3NC(c3ccc(Oc4nc(Nc5ccc(F)cc5)nc(N(C)C)n4)c(OC)c3)C2)cc1` (stereo not given), the growth with NCI-H23 lung was 88.4%; with NCI-H226 lung, 77.4%; in the experiment on NCI-H322M lung it was 104%; in the experiment with NCI-H460 lung, 71%; in the experiment with HOP-92 NSCLC it was 16.6%; in the experiment with NCI-H522 lung, 88%. Besides, the figures for the growth in the experiment on A549/ATCC NSCLC, with 786-0 renal and with COLO 205 colon were 75.5%, 52.6% and 91.6%, respectively.
As to `O=C(c1ccc(O)cc1)C1[C@H](c2ccccc2Br)[C@@H](c2ccccc2)NC12C(=O)Nc1ccccc12` (stereo not given in full), the growth with NCI-H23 lung was 34.3%; with NCI-H226 lung, 53.3%; with NCI-H322M lung it was 61.6%; in the experiment with NCI-H460 lung, 33.1%; in the experiment on HOP-92 NSCLC, 38.8%; with NCI-H522 lung, -21.1% (active). The growth is 22.9% in the experiment on A549/ATCC NSCLC, 28.8% in the experiment with 786-0 renal and 28% in the experiment on COLO 205 colon.
With `O=C1CC(c2ccc(I)cc2)OC2C=Cc3ccccc3C12` (stereo not given), the growth in the experiment on NCI-H23 lung is 98.2%; in the experiment on NCI-H226 lung, 90.7%; with NCI-H322M lung, 103%; with NCI-H460 lung, 108%; in the experiment with HOP-92 NSCLC it was 101%; in the experiment on NCI-H522 lung, 86.9%. Also, the growth in the experiment with A549/ATCC NSCLC is 102%; with 786-0 renal, 99.2%; with COLO 205 colon it was 118%.
Turning to `CCC1(OC(=O)c2ccccc2SSCCOC(=O)CCCCC2SCC3NC(=O)NC32)C(=O)OCc2c1cc1n(c2=O)Cc2cc3ccccc3nc2-1` (stereo not given), the growth with NCI-H23 lung is 15.4%; in the experiment on NCI-H226 lung it was 41.6%; with NCI-H322M lung, 83.6%; with NCI-H460 lung, 13.3%; in the experiment on HOP-92 NSCLC, 32.7%; in the experiment with NCI-H522 lung, 42.3%. For the same molecule, the growth in the experiment with A549/ATCC NSCLC was 47%; with 786-0 renal, 50.9%; in the experiment with COLO 205 colon, 79.3%.
Turning to `O=C(CSc1nc2sc3c(c2c(=O)n1-c1ccc(Cl)cc1)CCCC3)NNC(=O)c1ccc(F)cc1`, the growth is 73.7% in the experiment with NCI-H23 lung; 62.7% in the experiment with NCI-H226 lung; 73.8% in the experiment on NCI-H322M lung; 69.2% with HOP-92 NSCLC; 77.3% in the experiment with NCI-H522 lung; 94.2% in the experiment on A549/ATCC NSCLC. For the same molecule, the values for the growth with 786-0 renal and with COLO 205 colon were 96.8% and 125%, respectively.
As for `c1n[nH]cc1-c1nc2ccc3[nH]ncc3c2c2c1CC1(CC2)COC1`, the growth in the experiment on NCI-H23 lung is 62%; in the experiment on NCI-H226 lung, 66%; in the experiment on NCI-H322M lung, 64%; in the experiment on NCI-H460 lung it was 73.4%; with HOP-92 NSCLC it was 92.1%; with NCI-H522 lung, -24.6% (active). Moreover, the figures for the growth with A549/ATCC NSCLC, with 786-0 renal and in the experiment on COLO 205 colon were 95.9%, 60.6% and 24.6%, respectively.
With `COc1ccc(-c2cc(C(=O)Oc3ccc(C=O)cc3OC)nn2-c2ccc(S(C)(=O)=O)cc2)cc1`, the growth is 96% in the experiment with NCI-H23 lung; 104% in the experiment on NCI-H226 lung; 106% in the experiment with NCI-H322M lung; 105% in the experiment on NCI-H460 lung; 110% in the experiment on HOP-92 NSCLC; 68.3% in the experiment with NCI-H522 lung. The growth in the experiment on A549/ATCC NSCLC was 105%; in the experiment on 786-0 renal, 113%; in the experiment on COLO 205 colon it was 133%.
Consider `O=C1Nc2cc(-c3ccc(NS(=O)(=O)c4ccc([N+](=O)[O-])cc4)cc3)ccc2/C1=C/c1ccc[nH]1`, for which the growth with NCI-H23 lung was 3.29% (active); in the experiment on NCI-H226 lung it was -12.3% (active); in the experiment with NCI-H322M lung, 62.2%; in the experiment on NCI-H460 lung, 3.96% (active); with HOP-92 NSCLC, -29.9% (active); in the experiment with NCI-H522 lung, -5.99% (active). In addition, the growth is -31.9% (active) in the experiment on A549/ATCC NSCLC, -8.24% (active) with 786-0 renal and -31.8% (active) with COLO 205 colon.
Take `O=C(c1cc2cc(OCCCN3CCC3)ccc2[nH]1)N1C[C@@H](CCl)c2c1cc(OCc1ccccc1)c1ccccc21`: the growth with NCI-H23 lung is -73.4% (active); in the experiment with NCI-H226 lung, -4.57% (active); with NCI-H322M lung it was -23.5% (active); in the experiment on NCI-H460 lung, -60.1% (active); in the experiment on HOP-92 NSCLC it was -18.7% (active); with NCI-H522 lung, -70.1% (active). For the same molecule, the growth in the experiment with A549/ATCC NSCLC was -18.5% (active); in the experiment on 786-0 renal, -86.1% (active); in the experiment on COLO 205 colon, -84.5% (active).
In the case of `O=C(N/N=C/c1c[nH]c2ccccc12)Nc1ccc(F)c(Cl)c1`, the growth is 28.8% in the experiment with NCI-H23 lung; 65.6% in the experiment with NCI-H226 lung; 85.8% in the experiment with NCI-H322M lung; 23% in the experiment on NCI-H460 lung; 39.9% with HOP-92 NSCLC; -29.1% (active) in the experiment on NCI-H522 lung. In addition, the growth in the experiment with A549/ATCC NSCLC is 39.4%; in the experiment on 786-0 renal, 33.9%; in the experiment with COLO 205 colon, 33.7%.
As to `OCCn1cc(-c2nc3ccc4[nH]ncc4c3c3c2CCCC3)cn1`, the growth with NCI-H23 lung was 43.1%; in the experiment on NCI-H226 lung it was 17.9%; in the experiment with NCI-H322M lung, 68.5%; in the experiment with NCI-H460 lung it was 20%; in the experiment on HOP-92 NSCLC, 51.8%; in the experiment on NCI-H522 lung, 38.9%. Moreover, the growth in the experiment with A549/ATCC NSCLC was 26.6%; in the experiment on 786-0 renal, 43.1%; with COLO 205 colon, 32.8%.
Turning to `CC1=C(C(=O)OCc2ccccc2)C(c2ccc(N(C)C)cc2)n2c(nc3ccccc32)N1` (stereo not given), the growth in the experiment with NCI-H23 lung is 90.8%; in the experiment with NCI-H226 lung, 70.1%; with NCI-H322M lung it was 101%; in the experiment with NCI-H460 lung, 99.8%; in the experiment on HOP-92 NSCLC it was 73.5%; in the experiment with NCI-H522 lung it was 8.11% (active). For the same molecule, the growth in the experiment with A549/ATCC NSCLC is 94.9%; in the experiment with 786-0 renal, 90.6%; in the experiment on COLO 205 colon, 110%.
For the molecule `O=C1CCC(N2C(=O)c3cccc(NCCOCCOCCOCCC(=O)NCCCC(=O)NC(c4ccc5c(c4)OCO5)c4cc(Cl)c5cccnc5c4O)c3C2=O)C(=O)C1` (stereo not given), the growth in the experiment with NCI-H23 lung was 45.1%; in the experiment on NCI-H226 lung, 45%; in the experiment with NCI-H322M lung, 39.5%; in the experiment with NCI-H460 lung, 26.6%; with HOP-92 NSCLC, 13.7%; with NCI-H522 lung, 6.82% (active). Moreover, the values for the growth with A549/ATCC NSCLC, in the experiment on 786-0 renal and in the experiment with COLO 205 colon were 88.3%, 70.8% and 24.5%, respectively.
Take `CC1=NN(C2=NC(=O)C(CC(=O)Nc3ccccc3C(F)(F)F)S2)C(c2ccc(N(C)C)cc2)C1` (stereo not given): the growth with NCI-H23 lung is 72.6%; with NCI-H226 lung, 53.1%; in the experiment on NCI-H322M lung, 76.1%; with NCI-H460 lung, 39.6%; in the experiment on HOP-92 NSCLC, 7.13% (active); in the experiment on NCI-H522 lung, 33.1%. For the same molecule, the growth with A549/ATCC NSCLC was 38.2%; in the experiment on 786-0 renal, 61.4%; with COLO 205 colon, 63.5%.
As to `O=C(CSc1nc2sc3c(c2c(=O)n1-c1ccc(Cl)cc1)CCCC3)NNC(=O)c1ccc(Br)cc1`, the growth in the experiment on NCI-H23 lung was 55.6%; in the experiment on NCI-H226 lung, 45.2%; in the experiment on NCI-H322M lung, 52.7%; in the experiment with NCI-H460 lung, 76.9%; in the experiment with HOP-92 NSCLC it was 61.2%; in the experiment on NCI-H522 lung, 64.4%. In addition, the growth in the experiment on A549/ATCC NSCLC was 82.6%; in the experiment on 786-0 renal it was 98.5%; in the experiment on COLO 205 colon, 120%.
For `Cn1cc(-c2cc(N)n3nc(-c4c[nH]c5ccc(Cl)cc45)cc3n2)c2cccnc21`, the growth is -75.7% (active) in the experiment with NCI-H23 lung; -58.4% (active) in the experiment on NCI-H226 lung; -83.6% (active) in the experiment with NCI-H322M lung; -47% (active) with NCI-H460 lung; -70.5% (active) in the experiment with HOP-92 NSCLC; -82.1% (active) in the experiment with NCI-H522 lung. The figures for the growth in the experiment with A549/ATCC NSCLC, in the experiment with 786-0 renal and in the experiment on COLO 205 colon were -77.2% (active), -92.5% (active) and -83.1% (active), respectively.
Turning to `COc1ccc2[nH]c(O)c(N=Nc3nc(-c4ccc(Cl)cc4)cs3)c2c1`, the growth with NCI-H23 lung is -33.7% (active); with NCI-H226 lung, -54.3% (active); with NCI-H322M lung it was 12.8%; in the experiment on NCI-H460 lung, -31.4% (active); with HOP-92 NSCLC, -38.8% (active); with NCI-H522 lung, -26.4% (active). The values for the growth in the experiment with A549/ATCC NSCLC, with 786-0 renal and in the experiment on COLO 205 colon were -60.8% (active), -86.6% (active) and -76.9% (active), respectively.
For the molecule `Cc1ccc(Nc2nnc(-c3c[nH]c4ccccc34)o2)c(C)c1`, the growth with NCI-H23 lung is 16.2%; with NCI-H226 lung it was 43.9%; in the experiment with NCI-H322M lung, 40.2%; with HOP-62 NSCLC, 23.2%; in the experiment on HOP-92 NSCLC it was 21.8%; in the experiment with NCI-H522 lung it was -30.4% (active). Further, the growth is 12.6% in the experiment on A549/ATCC NSCLC, 1.66% (active) with 786-0 renal and -55.5% (active) with COLO 205 colon.
As for `CCOc1ccccc1[C@H]1C(C(=O)c2ccc(Cl)cc2)C2(N[C@@H]1c1ccccc1)C(=O)Nc1ccccc12` (stereo not given in full), the growth in the experiment on NCI-H23 lung was 4.22% (active); in the experiment on NCI-H226 lung, -18.4% (active); with NCI-H322M lung, 36.1%; with NCI-H460 lung, -36.3% (active); in the experiment with HOP-92 NSCLC it was -22.4% (active); with NCI-H522 lung, -3.52% (active). The values for the growth in the experiment on A549/ATCC NSCLC, in the experiment on 786-0 renal and in the experiment with COLO 205 colon were 57.4%, -16.4% (active) and -81.5% (active), respectively.
